Laboratory results: the supplement of paper PMC10849652
Of roughly 7,900 targets only a part is listed; those with a hit were picked by preference. About 0.6% of all pairs of compound and target were hits.

Experiments:
Assay in all cases: log2 fold change, soluble protein after heating vs DMSO (PISA); higher = thermal stabilisation; K562 cells, 10 uM, 30 min; active = over 0.2 and 3.5 SD of the protein, either way, in both replicates (recomputed)
[1] = compound: C1=CC=C(C=C1)[C@H](COC2=CC3=C(C=C2)NC(=O)N3)NC(=O)C4=CC=CN(C4=O)CC5=CC(=C(C=C5)F)F
Summary of the method: (§1)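 K562 cells at 2×10^6 cells/mL were given 10 μM compound for 30 min. Aliquots then went through 3 min of heating across 48°C-58°C, were pooled, and were extracted in PBS with 0.5% NP-40 at 4°C, and the supernatant after 21,000xg for 90 min was quantified by TMTpro 16plex LC-MS/MS with channel sums equalised. Thermal stability relative to control samples, from duplicates, is given as log2 fold change.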

[2] = compound: CC1=C(SC2=C1C(=N[C@H](C3=NN=C(N32)C)CC(=O)N)C4=CC=C(C=C4)Cl)C
Summary of the method: as §1

[3] = compound: CC1=C2C(=CC=C1)N=C(N(C2=O)C3=CC=CC=C3C)CN4C=NC5=C(N=CN=C54)N
Summary of the method: as §1

[4] = compound: Cc1sc2c(c1C)C(c1ccc(Cl)cc1)=N[C@@H](CC(=O)OC(C)(C)C)c1nnc(C)n1-2
Summary of the method: as §1

[5] = compound: c1ccc([C@@H]2C[C@H]2NC2CCNCC2)cc1
Summary of the method: as §1

Measured: log2 fold change

CORO2A (UniProt Q92828)
Sequence of UniProt Q92828 (Q92828 whole entry, looked up): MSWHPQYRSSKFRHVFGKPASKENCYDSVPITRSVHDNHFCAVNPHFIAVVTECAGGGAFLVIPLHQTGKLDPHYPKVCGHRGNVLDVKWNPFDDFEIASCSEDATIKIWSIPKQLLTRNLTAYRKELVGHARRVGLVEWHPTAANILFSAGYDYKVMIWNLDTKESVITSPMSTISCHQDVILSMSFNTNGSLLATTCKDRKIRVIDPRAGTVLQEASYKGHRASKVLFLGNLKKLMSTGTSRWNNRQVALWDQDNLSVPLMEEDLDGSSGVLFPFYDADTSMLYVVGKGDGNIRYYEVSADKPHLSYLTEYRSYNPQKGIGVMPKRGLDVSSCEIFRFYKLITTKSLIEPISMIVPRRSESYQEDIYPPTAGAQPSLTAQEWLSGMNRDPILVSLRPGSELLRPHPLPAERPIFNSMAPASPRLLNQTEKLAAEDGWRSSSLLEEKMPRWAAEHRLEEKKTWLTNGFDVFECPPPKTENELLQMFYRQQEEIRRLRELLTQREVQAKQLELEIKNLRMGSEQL
inactive: [1] -0.057 | [2] -0.041 | [3] 0.061 | [4] 0.045 | [5] 0.071

CCM2 isoform 2 (UniProt Q9BSQ5)
Sequence of UniProt Q9BSQ5 (Q9BSQ5 whole entry, looked up): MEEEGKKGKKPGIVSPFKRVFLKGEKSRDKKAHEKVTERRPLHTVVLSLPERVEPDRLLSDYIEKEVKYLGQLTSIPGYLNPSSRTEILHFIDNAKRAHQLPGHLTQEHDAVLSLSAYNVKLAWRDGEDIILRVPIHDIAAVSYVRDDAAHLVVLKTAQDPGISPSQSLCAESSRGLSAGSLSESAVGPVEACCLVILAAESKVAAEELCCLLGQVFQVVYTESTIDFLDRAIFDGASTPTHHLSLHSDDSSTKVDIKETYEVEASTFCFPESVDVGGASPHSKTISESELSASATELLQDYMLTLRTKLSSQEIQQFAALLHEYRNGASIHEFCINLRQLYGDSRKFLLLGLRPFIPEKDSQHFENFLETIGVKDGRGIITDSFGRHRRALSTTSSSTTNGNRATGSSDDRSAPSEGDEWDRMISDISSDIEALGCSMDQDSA
inactive: [1] 0.013 | [2] 0.144 | [3] 0.046 | [4] -0.161 | [5] -0.046

CSNK1A1 isoform 3 (UniProt P48729)
inactive: [1] -0.061

CCDC59 (UniProt Q9P031)
Sequence of UniProt Q9P031 (Q9P031 whole entry, looked up): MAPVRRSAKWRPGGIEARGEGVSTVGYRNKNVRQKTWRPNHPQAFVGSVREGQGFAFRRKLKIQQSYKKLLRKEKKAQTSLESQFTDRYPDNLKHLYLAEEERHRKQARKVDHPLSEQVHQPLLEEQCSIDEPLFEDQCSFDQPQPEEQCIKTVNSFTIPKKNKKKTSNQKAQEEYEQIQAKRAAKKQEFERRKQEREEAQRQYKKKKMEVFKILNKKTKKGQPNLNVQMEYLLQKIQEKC
inactive: [1] 0.012 | [2] -0.177 | [3] -0.214 | [4] 0.165 | [5] 0.052

COMT (UniProt P21964)
Sequence of UniProt P21964 (P21964 whole entry, looked up): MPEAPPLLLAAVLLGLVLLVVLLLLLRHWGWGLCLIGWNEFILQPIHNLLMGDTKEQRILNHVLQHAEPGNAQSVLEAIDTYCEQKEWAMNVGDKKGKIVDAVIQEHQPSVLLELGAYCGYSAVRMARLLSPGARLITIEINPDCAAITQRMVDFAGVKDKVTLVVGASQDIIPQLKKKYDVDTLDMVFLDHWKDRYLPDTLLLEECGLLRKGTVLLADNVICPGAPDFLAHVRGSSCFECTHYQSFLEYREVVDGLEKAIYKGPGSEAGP
inactive: [1] 0.024 | [2] 0.142 | [3] 0.09 | [4] -0.028 | [5] -0.038

CSTF3 (UniProt Q12996)
Sequence of UniProt Q12996 (Q12996 whole entry, looked up): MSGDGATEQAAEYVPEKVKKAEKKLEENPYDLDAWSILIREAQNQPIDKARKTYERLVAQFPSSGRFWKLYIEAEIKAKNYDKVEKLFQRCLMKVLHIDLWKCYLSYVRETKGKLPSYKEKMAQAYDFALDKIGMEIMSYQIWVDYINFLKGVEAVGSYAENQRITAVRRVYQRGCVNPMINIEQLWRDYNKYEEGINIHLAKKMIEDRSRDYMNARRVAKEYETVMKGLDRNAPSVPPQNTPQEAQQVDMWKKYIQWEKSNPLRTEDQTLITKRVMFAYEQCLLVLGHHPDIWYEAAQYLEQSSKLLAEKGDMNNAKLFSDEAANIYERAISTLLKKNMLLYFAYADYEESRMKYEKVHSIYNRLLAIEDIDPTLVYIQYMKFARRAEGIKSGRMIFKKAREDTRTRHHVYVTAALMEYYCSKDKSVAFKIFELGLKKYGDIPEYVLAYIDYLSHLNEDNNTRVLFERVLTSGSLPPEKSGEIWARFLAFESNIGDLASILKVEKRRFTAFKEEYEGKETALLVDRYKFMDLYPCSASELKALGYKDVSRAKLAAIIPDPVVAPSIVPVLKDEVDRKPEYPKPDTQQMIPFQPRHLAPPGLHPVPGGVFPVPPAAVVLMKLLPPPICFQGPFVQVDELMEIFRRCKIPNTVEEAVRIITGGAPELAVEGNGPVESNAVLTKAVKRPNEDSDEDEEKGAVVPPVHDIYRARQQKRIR
inactive: [1] -0.005 | [2] 0.064 | [3] -0.007 | [4] 0.03 | [5] -0.016

CHD4 isoform 2 (UniProt Q14839)
Sequence of UniProt Q14839 (Q14839 whole entry, looked up): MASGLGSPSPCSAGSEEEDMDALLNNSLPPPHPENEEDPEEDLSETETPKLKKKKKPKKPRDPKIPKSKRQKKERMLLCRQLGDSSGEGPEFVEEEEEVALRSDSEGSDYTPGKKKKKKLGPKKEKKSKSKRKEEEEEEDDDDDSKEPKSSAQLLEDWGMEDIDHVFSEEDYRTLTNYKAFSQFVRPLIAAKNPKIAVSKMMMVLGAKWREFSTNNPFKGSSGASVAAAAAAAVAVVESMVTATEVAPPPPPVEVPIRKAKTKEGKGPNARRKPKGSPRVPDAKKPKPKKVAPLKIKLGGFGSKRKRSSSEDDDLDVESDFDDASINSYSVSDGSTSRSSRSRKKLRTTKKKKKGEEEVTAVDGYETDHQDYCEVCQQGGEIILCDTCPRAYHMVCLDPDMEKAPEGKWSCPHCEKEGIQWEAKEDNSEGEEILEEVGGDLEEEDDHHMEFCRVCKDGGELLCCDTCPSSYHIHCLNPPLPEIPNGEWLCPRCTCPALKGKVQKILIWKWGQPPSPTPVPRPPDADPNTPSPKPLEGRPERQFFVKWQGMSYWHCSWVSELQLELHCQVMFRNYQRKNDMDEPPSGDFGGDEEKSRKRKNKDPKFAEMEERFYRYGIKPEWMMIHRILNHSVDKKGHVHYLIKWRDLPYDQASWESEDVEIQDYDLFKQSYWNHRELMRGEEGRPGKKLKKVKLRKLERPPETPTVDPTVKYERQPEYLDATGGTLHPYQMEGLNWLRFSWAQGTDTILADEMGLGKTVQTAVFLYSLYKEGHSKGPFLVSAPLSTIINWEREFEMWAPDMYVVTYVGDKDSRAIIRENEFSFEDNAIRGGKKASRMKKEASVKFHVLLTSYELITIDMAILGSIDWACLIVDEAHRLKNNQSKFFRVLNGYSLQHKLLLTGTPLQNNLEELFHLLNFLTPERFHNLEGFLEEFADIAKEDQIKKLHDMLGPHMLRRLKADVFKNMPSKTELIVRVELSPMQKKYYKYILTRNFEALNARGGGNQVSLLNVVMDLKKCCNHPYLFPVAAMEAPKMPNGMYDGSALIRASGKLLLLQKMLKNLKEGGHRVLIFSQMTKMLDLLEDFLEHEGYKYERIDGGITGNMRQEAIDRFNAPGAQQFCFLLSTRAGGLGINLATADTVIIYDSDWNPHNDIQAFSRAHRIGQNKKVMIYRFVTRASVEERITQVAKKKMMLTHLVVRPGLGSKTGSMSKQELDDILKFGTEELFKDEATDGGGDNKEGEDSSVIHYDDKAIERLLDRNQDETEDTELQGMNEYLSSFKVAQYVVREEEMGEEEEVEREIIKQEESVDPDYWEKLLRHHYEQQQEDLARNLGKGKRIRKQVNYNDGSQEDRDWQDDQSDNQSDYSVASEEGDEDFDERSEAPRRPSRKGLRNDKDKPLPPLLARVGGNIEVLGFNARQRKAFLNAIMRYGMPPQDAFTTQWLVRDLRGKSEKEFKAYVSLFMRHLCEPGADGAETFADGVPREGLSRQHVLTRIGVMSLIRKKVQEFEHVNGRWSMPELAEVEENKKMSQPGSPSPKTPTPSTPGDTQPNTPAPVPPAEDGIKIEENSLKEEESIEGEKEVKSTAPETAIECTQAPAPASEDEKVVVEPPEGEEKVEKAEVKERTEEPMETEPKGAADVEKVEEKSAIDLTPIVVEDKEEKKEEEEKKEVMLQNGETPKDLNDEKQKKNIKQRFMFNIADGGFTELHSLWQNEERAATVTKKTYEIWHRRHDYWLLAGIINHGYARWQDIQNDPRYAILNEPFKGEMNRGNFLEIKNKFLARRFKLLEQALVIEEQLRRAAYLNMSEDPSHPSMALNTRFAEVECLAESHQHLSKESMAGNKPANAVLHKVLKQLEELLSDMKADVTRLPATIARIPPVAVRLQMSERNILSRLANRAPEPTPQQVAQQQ
inactive: [1] -0.065 | [2] 0 | [3] 0.021 | [4] 0.049 | [5] 0.032

CERT isoform 3 (UniProt Q9Y5P4)
Sequence of UniProt Q9Y5P4 (Q9Y5P4 whole entry, looked up): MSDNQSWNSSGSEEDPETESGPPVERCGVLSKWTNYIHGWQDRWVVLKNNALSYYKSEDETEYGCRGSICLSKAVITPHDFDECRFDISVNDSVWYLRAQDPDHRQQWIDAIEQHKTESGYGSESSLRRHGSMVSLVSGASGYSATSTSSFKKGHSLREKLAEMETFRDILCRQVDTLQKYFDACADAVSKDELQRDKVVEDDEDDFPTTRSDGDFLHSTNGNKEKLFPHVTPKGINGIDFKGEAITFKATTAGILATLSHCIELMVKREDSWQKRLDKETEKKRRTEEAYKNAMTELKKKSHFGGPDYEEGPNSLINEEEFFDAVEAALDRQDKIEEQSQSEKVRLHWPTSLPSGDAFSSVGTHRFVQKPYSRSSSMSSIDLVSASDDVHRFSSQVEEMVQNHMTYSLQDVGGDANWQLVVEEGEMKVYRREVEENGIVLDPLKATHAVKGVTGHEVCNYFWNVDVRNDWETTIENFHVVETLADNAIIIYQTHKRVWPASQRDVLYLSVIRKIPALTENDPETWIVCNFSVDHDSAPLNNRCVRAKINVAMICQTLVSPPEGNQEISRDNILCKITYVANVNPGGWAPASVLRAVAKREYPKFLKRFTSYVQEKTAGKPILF
inactive: [1] 0.102 | [2] 0.029 | [3] 0.066 | [4] 0.14 | [5] -0.028

CNN2 (UniProt Q99439)
Sequence of UniProt Q99439 (Q99439 whole entry, looked up): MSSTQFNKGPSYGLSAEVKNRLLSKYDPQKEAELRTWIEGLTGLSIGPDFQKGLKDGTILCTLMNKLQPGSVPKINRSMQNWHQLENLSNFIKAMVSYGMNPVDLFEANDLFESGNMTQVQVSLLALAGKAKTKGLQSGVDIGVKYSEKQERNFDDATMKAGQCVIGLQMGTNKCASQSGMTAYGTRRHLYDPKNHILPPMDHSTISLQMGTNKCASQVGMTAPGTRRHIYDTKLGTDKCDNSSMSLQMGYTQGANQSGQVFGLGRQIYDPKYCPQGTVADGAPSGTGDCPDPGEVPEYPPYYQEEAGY
inactive: [1] -0.061 | [2] 0.011 | [3] 0.039 | [4] 0.007 | [5] 0.01
